According to PubChem BioAssay:
Active and inactive are the calls of the source.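 Rule for the calls, unless noted: active = thallium flux through the channel raised or lowered by more than 3 SD from vehicle-only wells, actives on both sides; inactive = the rest.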

Tests used:
[1] = UWB1.289 ovarian carcinoma cell growth inhibition, synergistic combos for chromothripsis tumors, BGB or cisplatin combos (AID 1671456; in the data active = inhibition above about 80%;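 note: cells exposed to compound for four days; 0% = vehicle DMSO and 100% = killing by high DMSO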); settings: UWB1.289 ovarian carcinoma cells, stronger effect = higher value
[2] = LFS_MB_2R medulloblastoma cell growth inhibition, synergistic combos for chromothripsis tumors, cisplatin combos (AID 1671457; in the data active = inhibition above about 80%;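 note: cells exposed to compound for four days before readout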); settings: LFS_MB_2R medulloblastoma cells, stronger effect = higher value
[3] = MDA-MB-436 breast carcinoma cell growth inhibition, synergistic combos for chromothripsis tumors, BGB or cisplatin combos (AID 1671458; call rule not given here;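 note: cells exposed for 96 hours; 0% = vehicle DMSO and 100% = killing by high DMSO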); settings: MDA-MB-436 breast carcinoma growth inhibition, drug combinations, stronger effect = higher value
[4] = UWB1.289_BRCA1 ovarian cancer growth, cell-based, BGB or cisplatin combinations (AID 1671459; in the data active = inhibition above about 80%); settings: UWB1.289 BRCA1 ovarian carcinoma, drug combinations, stronger effect = higher value
[5] = human astrocyte viability loss, single and combined drugs, cytotoxicity control for chromothriptic childhood tumor combination screen, cell-based, BGB or cisplatin IC20 combos (AID 1671460; in the data active = inhibition above about 80%;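 note: cells exposed to compounds for 96 hours before viability readout; 0% = vehicle and 100% = killing control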); settings: Human astrocytes, drug combinations, stronger effect = higher value
[6] = growth inhibition of BT084 medulloblastoma cells, cell-based, ICGC_MB145, cisplatin and BGB IC40 combos (AID 1671461; in the data active = inhibition above about 80%;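 note: cells exposed to drugs for 96 hours; 0% = vehicle DMSO and 100% = high DMSO full killing control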); settings: drug combinations, stronger effect = higher value
[7] = growth inhibition of RCMB18 medulloblastoma cells, cell-based, cisplatin and BGB IC40 combos (AID 1671462; in the data active = inhibition above about 80%;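 note: cells exposed to compound for four days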); settings: stronger effect = higher value
[8] = growth inhibition of CRL1545 osteosarcoma cells, cell-based, cisplatin and BGB IC20 combos (AID 1671464; in the data active = inhibition above about 80%;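 note: cells exposed to compound for 96 hours before readout; 0% = vehicle DMSO and 100% = high DMSO killing control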); settings: stronger effect = higher value
F380Y = assay: modulators of BK channel variants, profiling panel, selectivity assay, cell-based, U2OS BacMam, thallium flux, beta subunits (AID 1259406); settings: at 30 µM;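 note: initial slope of Thallos dye fluorescence rise after thallium is added; log ratio against the mean of 0.3% DMSO vehicle wells on the same plate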
F380Y/beta1 = assay: as above; settings: at 30 µM
F380Y/beta2Delta = assay: as above; settings: at 30 µM
F380Y/beta4 = assay: as above; settings: at 30 µM
[9] = molecular target: Calcium-activated potassium channel subunit alpha-1 (Homo sapiens) + Leucine-rich repeat-containing protein 26 (Homo sapiens) (UniProt Q12791+Q2I0M4); assay: as above; settings: F380Y/Slo1WT/gamma1, at 30 µM
R275C = assay: as above; settings: at 30 µM
R275C/beta1 = assay: as above; settings: at 30 µM
R275C/beta2Delta = assay: as above; settings: at 30 µM
R275C/beta4 = assay: as above; settings: at 30 µM
R275C/Slo1WT/beta2 = assay: as above; settings: at 30 µM
[10] = measured here: combination with cisplatin, at 0.5 µM

Calcium-activated potassium channel subunit alpha-1 (Homo sapiens) + Leucine-rich repeat-containing protein 26 (Homo sapiens), sequence (Q2I0M4 whole entry, looked up, one chain of several): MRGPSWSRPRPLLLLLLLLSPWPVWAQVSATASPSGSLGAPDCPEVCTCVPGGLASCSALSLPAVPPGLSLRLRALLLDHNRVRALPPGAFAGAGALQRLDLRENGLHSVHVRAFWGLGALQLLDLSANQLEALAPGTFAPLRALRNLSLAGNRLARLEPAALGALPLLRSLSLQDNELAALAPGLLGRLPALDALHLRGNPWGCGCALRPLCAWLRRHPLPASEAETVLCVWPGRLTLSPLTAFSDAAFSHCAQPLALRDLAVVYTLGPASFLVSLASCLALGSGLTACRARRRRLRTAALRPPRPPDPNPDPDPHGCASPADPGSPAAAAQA

CC(N)C12CC3CC(CC(C3)C1)C2 (configuration not stated)
inhibition ([1]; at 0.5 µM): -6.71% (inactive)
inhibition ([1]; measured here: inhibition with BGB combination, at 0.05 µM): -27.7%
inhibition ([1]; measured here: inhibition with cisplatin combination, at 0.05 µM): -16.3%
inhibition ([2]; at 0.5 µM): -18.8% (inactive)
inhibition [2, 10]: -16.8%
inhibition ([2]; measured here: combination with cisplatin, at 5 µM): -59.2%
inhibition ([3]; at 0.5 µM): -35.4% (inactive)
inhibition ([3]; measured here: BGB combination, at 0.5 µM): -21.6%
inhibition ([3]; measured here: BGB combination, at 5 µM): -29.1%
inhibition ([3]; measured here: cisplatin combination, at 0.5 µM): -60.5%
inhibition ([3]; measured here: cisplatin combination, at 5 µM): -34.4%
inhibition ([4]; BGB combination, concentration series, at 5 µM): -31.1%
inhibition ([4]; at 0.5 µM): -16.9% (inactive)
inhibition ([4]; cisplatin combination, concentration series, at 5 µM): 2.74%
inhibition ([5]; at 0.5 µM): -10.5% (inactive)
inhibition ([5]; measured here: combo with BGB IC20, at 0.5 µM): -8.28%
inhibition ([5]; measured here: combo with cisplatin IC20, at 0.5 µM): -5.35%
inhibition ([6]; at 0.5 µM): -35.2% (inactive)
inhibition ([6]; cisplatin combination, at 0.5 µM): -18.2%
inhibition ([6]; cisplatin combination, at 5 µM): -3.55%
inhibition ([6]; measured here: BGB IC40 combination 0.05 uM, at 0.05 µM): 9.42%
inhibition ([6]; single agent, at 5 µM): -34.6%
inhibition ([7]; at 0.5 µM): -21.2% (inactive)
inhibition ([7]; cisplatin combo, at 5 µM): -32.4%
inhibition ([7]; measured here: BGB IC40 combination, at 0.05 µM): -22.9%
inhibition [7, 10]: -18.2%
inhibition ([7]; single agent, at 5 µM): -26.9%
inhibition ([8]; at 0.5 µM): -36.2% (inactive)
inhibition ([8]; measured here: with BGB IC20 combination, at 0.5 µM): -19.2%
inhibition ([8]; measured here: with cisplatin IC20 combination, at 0.5 µM): -48%
inhibition ([8]; single agent, at 0.05 µM): -83.2%
inhibition ([8]; single agent, at 5 µM): 0.3%
log fold change Tl+ flux (F380Y): 0.00103 (inactive)
log fold change Tl+ flux (F380Y/beta1): 0.0203 (inactive)
log fold change Tl+ flux (F380Y/beta2Delta): 0.0577 (inactive)
log fold change Tl+ flux (F380Y/beta4): 0.0485 (inactive)
log fold change Tl+ flux [9]: 0.0164 (inactive)
log fold change Tl+ flux (R275C): 0.0361 (inactive)
log fold change Tl+ flux (R275C/beta1): -0.0211 (inactive)
log fold change Tl+ flux (R275C/beta2Delta): 0.0568 (inactive)
log fold change Tl+ flux (R275C/beta4): 0.04 (inactive)
log fold change Tl+ flux (R275C/Slo1WT/beta2): 0.0291 (inactive)

O=c1[nH]cnc2c1ncn2[C@H]1CC[C@@H](CO)O1
log fold change Tl+ flux (F380Y): -0.00984 (inactive)
log fold change Tl+ flux (F380Y/beta1): -0.0163 (inactive)
log fold change Tl+ flux (F380Y/beta2Delta): 0.0117 (inactive)
log fold change Tl+ flux (F380Y/beta4): -0.00261 (inactive)
log fold change Tl+ flux [9]: 0.0216 (inactive)
log fold change Tl+ flux (R275C): -0.0353 (inactive)
log fold change Tl+ flux (R275C/beta1): -0.00622 (inactive)
log fold change Tl+ flux (R275C/beta2Delta): -0.00829 (inactive)
log fold change Tl+ flux (R275C/beta4): 0.000837 (inactive)
log fold change Tl+ flux (R275C/Slo1WT/beta2): 0.00413 (inactive)
